Assay outcomes (PubChem BioAssay)
Shiga toxin inh – A qHTS for Small Molecule Inhibitors of Shiga Toxin; Vero cells, Shiga toxin protein synthesis inhibition reporter; inhibition, % at 38.7 µM; 290,000 compounds, 9.2% hits; in the data active means inhibition mostly above about 28%, no sharp cut-off; inactive means mostly below about 43%; further: 0% is about no effect
HCMV antiviral – qHTS Assay for inhibitors of the human cytomegalovirus (HCMV); HFF cells, HCMV-luciferase reporter, 72 h; active compounds read low; activity change, negative = inhibition, % at 57.5 µM; 410,000 compounds, 4.5% hits; AID 1259415, 2018; in the data active means activity change below about -60%; inconclusive means no clear call, values can overlap the other calls; inactive means above about -39%; further: on the % scale 0 is the no-effect control and ±100 the full control effect
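Cell-based, HFFs, 1000 cells/well, 16 h 37C; cpds in DMSO + HCMV-luc, MOI 1 PFU/cell; 72 h 37C; OneGlo luminescence after 5 min RT; norm. to buffer vs Salinomycin 10uM.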
Cycloheximide cs – Cycloheximide Counterscreen for Small Molecule Inhibitors of Shiga Toxin. max response, %. 300,000 compounds, 12% hits. AID 2314, 2010. cell reporter, cycloheximide protein synthesis inhibition counterscreen; in the data active means max response mostly above about 13%, no sharp cut-off; inactive means mostly below about 14%; further: read at 38.3 µM for the half of the compounds with a filed dose; 0% is about no effect
Pf growth 96h – Primary qHTS for delayed death inhibitors of the malarial parasite plastid, 96 hour incubation | P. falciparum luciferase reporter growth, 96 h | Potency, µM (series often up to 28.7 µM), for the others: at the highest dose activity change, negative = inhibition, hits mostly inhibitors | 320,000 compounds, 6.9% hits | AID 504834, 2011; further: potency means the concentration at half of the fitted maximal effect; on the % scale 0 is the no-effect control and ±100 the full control effect
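Parasite growth measured via integrated firefly luciferase reporter in P. falciparum. Infected erythrocytes at 2% hematocrit, 0.05% parasitemia final were treated 96 hours at 37 C under 5% CO2, and luminescence was read.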
Pf growth 48h – Primary qHTS for delayed death inhibitors of the malarial parasite plastid, 48 hour incubation. Potency, µM (doses to about 28.7 µM), for inactives: at the top dose activity change, negative = inhibition, actives largely listed as inhibitors. P. falciparum luciferase growth in erythrocytes, 48 h. 310,000 compounds, 5.9% hits. AID 504832, 2011; further: potency means the concentration at half of the fitted maximal effect; on the % scale 0 is the no-effect control and ±100 the full control effect
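Firefly luciferase activity from engineered P. falciparum reports growth; inhibitors lower the luminescent signal. Cultures contained 2% hematocrit erythrocytes at 0.1% final parasitemia.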
Active calls of the source: *; ? = inconclusive; nt = no result shown; [ ] = another dose, or the depositor's remark. An excerpt weighted towards active compounds, which were near 20% of everything screened. Unless noted, the call rests on the fitted dose curve; in most records, active means well fitted inhibition curve with a large enough effect; inconclusive means small, poorly fitted or top-dose-only effect, or another doubt; inactive means no such curve, though single readings can be large or run the other way.

SMILES	Shiga toxin inh	HCMV antiviral	Cycloheximide cs	Pf growth 96h	Pf growth 48h
CCC(=O)NCC(c1ccc2c(c1)OCO2)N1CCN(c2ccccc2)CC1 (centres undefined)	nt	30	nt	nt	nt
CCCSc1nc(N)nc(-c2cccs2)c1C#N	84*	62	35*	-5%	54%
CCC(=O)N1CCc2cc(OC)c(OC)cc2C1COc1ccc(OC)cc1 (centres undefined)	-16	152	0	53%	-3%
Cc1ccc2oc(=O)n(CCNC(=O)Nc3ccc(Cl)cc3)c2c1	nt	-30	nt	nt	nt
Cc1cc(/C=C2/C(=O)N(C)C(=S)N2C)c(C)n1C1CC1	20	2	14*	?	?
CCN[C@@H]1CN(CCCOC)S(=O)(=O)c2sc(S(N)(=O)=O)cc21	nt	nt	nt	1%[12.8 µM]	-10%[12.8 µM]
CCn1c(C)cc(C(=O)CN2C(=O)c3ccccc3S2(=O)=O)c1C	nt	?	nt	-15%	-9%
Cc1ccn2c(Nc3ccccc3)c(-c3c[nH]c4ccccc34)nc2c1	nt	75	nt	nt	nt
CCC(C)(C)C1CCC(=NNc2nc3ccccc3[nH]2)CC1 (centres undefined)	81*	?	36*	10µM*	10µM*
Cc1cc2c(cc1S(=O)(=O)N1CCCC1)n(C)c(=O)c(=O)n2C	-9	-15	1	13µM*	-2%
CC1=Nc2ccccc2N=C(NC(=O)c2ccccc2)C1c1ccccc1 (centres undefined)	35	-17	18	?	4.1µM*
N#Cc1nc(-c2ccccc2Cl)oc1N1CCOCC1	18	-18	17*	nt	-16%
Cc1ccn2c(CC(C)(C)C)c(-c3ccc(F)cc3)nc2c1	nt	-3	nt	nt	nt
Cc1ccccc1C(=O)Nc1ccccc1NC(=O)c1ccccc1Br	1	-10	-4	-7%	?
Cc1ccc(/C(N)=N/OC(=O)COc2ccccc2Cl)cc1	97	-22	39*	58%	75%
CCOC(=O)Nc1ccc2c(CN(C)Cc3ccc(F)cc3)cc(=O)oc2c1	32	-92*	1	16%	7%
Cc1c(C(=O)NCCS(=O)(=O)N2CCN(c3ccccc3F)CC2)cccc1[N+](=O)[O-]	-15	-20	-3	8%	11%
Cc1ccc(C(=O)c2cc([N+](=O)[O-])ccc2N2CC(C)OC(C)C2)cc1 (centres undefined)	-14	-15	-8	?	9.3µM*
NC(=O)c1ccsc1NC(=O)COC(=O)COc1ccccc1[N+](=O)[O-]	nt	14	nt	24%	36%
CC(=O)c1cc(C#N)c(SCC(=O)OC(C)C)nc1C	26*	-24	18*	?	?
CN=c1scc(C)n1/N=C/c1ccc2c(c1)OCO2	69*	18	28*	55%	278%
CC(CC(=O)NCCc1ccc(S(N)(=O)=O)cc1)c1ccccc1 (centres undefined)	-10	5	-1	?	?
O=C(NC(=S)Nc1ccc(Br)c(Cl)c1)C1CC1	32*	-6	26*	?	-1%
Cc1ccc(S(=O)(=O)Nc2nc(C)c(C)s2)cc1	2	50	-5	6%	-11%
CC(=O)c1c(C)[nH]c(C(=O)Nc2ccc(F)cc2F)c1C	65*	76	44*	46%	48%
O=C(N/C(=C\c1cccnc1)c1nc2ccccc2[nH]1)c1cccc(Br)c1	-12	?	1	4%	?
